An excerpt weighted towards active compounds, which were near 1.6% of everything screened.
eIF4H inh = inhibitors of RNA binding by human eIF4H; Q15056; 0.94% of 290,000 active; AID 2012; inhibition, % at 35 µM; eIF4H fluorescence polarization binding assay;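 note: calls also rest on retests at 20 µM and on dose response follow-up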
PABP polyA inh = PABP-poly(A) binding inhibition | P11940 | PABP-poly(A) RNA binding, fluorescence polarization | calls only at 35 µM | 1% of 290,000 active | AID 2014;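 note: calls also rest on retests at 20 µM and on dose response follow-up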
eIF4E 4G PPI = inhibitors of eIF4E and eIF4G interaction in translation initiation; P63073+Q04637; TR-FRET eIF4E-eIF4GI(517-606) binding, 2 h; inhibition, % at 21.7 µM; 0.37% of 220,000 active; AID 782;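 active = inhibition above about 30%, limit read from the data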;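 note: 0% = full FRET control wells and 100% = background wells lacking eIF4GI fragment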
PERK inhibitor = blocks human PERK kinase | inhibition, % at 5.6 µM | Q9NZJ5 | 0.17% of 220,000 active | CHO PERK-DD fusion, SEAP luminescence translation reporter;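 active = inhibition above the mean inhibition of all tested compounds plus 3 SD, set separately per screening campaign, cut at about 2.9% in these data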;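 note: PERK kinase domain activated by AP20187 dimerizer at 100 nM; 0% = DMSO with dimerizer and 100% = rapamycin at 8.4 µM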
MLLE-PAM2 inh = blocks PAM2 peptide binding to the PABP1 MLLE domain; GST-MLLE / FITC-PAM2 fluorescence polarization; 0.36% of 360,000 active; inhibition, % at 20 µM; in the data active = inhibition above about 35%, passing the limit was not always enough;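 note: plate controls were DMSO wells with GST-MLLE for no effect and wells lacking GST-MLLE protein for full effect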
Numbers without * were called inactive; i = inactive; ? = inconclusive; nt = no result shown; + = active, no number; ! = not active in a repeat; [ ] = dose if it differs, or a comment. Unless noted, the rule behind the calls is not given here.

SMILES | eIF4H inh | PABP polyA inh | eIF4E 4G PPI | PERK inhibitor | MLLE-PAM2 inh
CC1CC(C)CN(CC(=O)N2CCc3[nH]c4ccccc4c3C2)C1 (centres undefined) | 126* | + | -6 | 0 | 11
COCCNC(=O)CN(Cc1ccc(F)cc1)C(=O)CCC(=O)Nc1nccs1 | -11 | i | nt | nt | -5
Cc1c(C(O)CN2CCN(Cc3ccc4c(c3)OCO4)CC2)c2ccccc2n1C (centres undefined) | 82* | + | 1 | -1 | -4
CCN(C(=O)c1cnc(NC(C)C)cc1C(F)(F)F)c1ccc(Cl)cc1Cl | 0 | i | 3 | 1 | 4
Cc1cccc(NC(=O)CSc2ccc(-c3ccco3)nn2)c1C | 78* | + | 0 | 0 | 13
CCOc1ccc(S(=O)(=O)n2cc(-c3ccccc3)c(N)n2)cc1 | 2 | i | 1 | 0 | -1
CCOC(=O)N1CCN(C(=O)c2ccc3oc(CCCc4ccccc4)nc3c2)CC1 | -4 | i | nt | nt | -7
COc1cc(/C=N/OCC(=O)Nc2ccc(OC(F)F)cc2)ccc1OCc1ccccc1 | 66* | i | -1 | 0 | -57
CS(=O)(=O)c1ccc(C(=O)N2CCc3ccccc3C2)cc1 | + | i | -5 | 0 | 0
CCCNC(=O)C1(C)CCCN(C(=O)c2cc(C)nn2C(C)(C)C)C1 (centres undefined) | nt | nt | nt | nt | -2
COc1ccc2c(c1)c(=O)oc1cc(O)ccc12 | 5 | i | -2 | 3.4* | -8
O=CNC(n1cnc2c(N3CCOCC3)ncnc21)C(Cl)(Cl)Cl (centres undefined) | 10 | i | -1 | 1 | 20
COc1cc(C2/C(=C(/O)c3ccccc3)C(=O)C(=O)N2c2ccccn2)ccc1O (centres undefined) | -3 | i | 82* | 1 | 7
NC(=S)N/N=C/c1c(O)ccc2ccccc12 | 4 | i | 7 | 1 | 47*
Cc1cccc(OCC(=O)Nc2ccc3c(C)cc(=O)oc3c2)c1 | 78* | + | 0 | 1 | -21
Cc1ccc(NC(=O)c2ccc(S(=O)(=O)NCc3cccnc3)cc2)c(C)c1 | 2 | i | nt | nt | 5
O=C(NC(Cc1ccccc1)C(=O)O)/C(=C\c1ccco1)NC(=O)c1ccc(Br)cc1 (centres undefined) | 32 | i | 2 | 1 | 7
CC1=NN(c2ccc(C(=O)O)c(N)c2)C(=O)C1 | 98* | i | 12 | 0 | -1
O=C1c2ccncc2C(=O)N1c1cccc(Cl)c1 | 0 | i | -1 | 4.0* | -5
COc1ccc(NC(=O)COC(=O)CNS(=O)(=O)c2ccccc2)cc1OC | -5 | i | 0 | 1 | 5
COc1cc(C2C3=C(COC3=O)OC(C)(C)Oc3cc4c(cc32)OCO4)cc(OC)c1OC (centres undefined) | nt | nt | nt | nt | 6
O=C(O)CSc1ccc(NC(=O)Nc2ccccc2F)cc1 | -10 | i | -8 | 0 | 5
CCn1c(O)c(C#N)c(C)cc1=O | 78* | i | 0 | 2 | 13
O=C(Nc1ccc(F)cc1)c1nc[nH]c1C(=O)Nc1ccccc1[N+](=O)[O-] | -4 | i | -2 | 2 | 8
CC(C)(C)N=Cc1c(O)ccc2oc3c(c12)CCCC3 | 47 | ? | nt | nt | 96
SMILES | eIF4H inh | PABP polyA inh | eIF4E 4G PPI | PERK inhibitor | MLLE-PAM2 inh
CNC(=S)N/N=C(\C)c1cccc([N+](=O)[O-])c1 | + | i | -5 | 0 | 19
CCOC(=O)C1=C(C)NC(C)=C(C(=O)OCC)C1c1ccc(Br)o1 | -2 | i | 1 | -1 | 4
CCN(CC)S(=O)(=O)c1cccc(C(=O)N/N=C2\CCCC(=O)C2)c1 | 55 | + | -3 | -1 | -5
O=C(O)CCC(=O)Nc1ccc2c(c1)Cc1cc(NC(=O)CCC(=O)O)ccc1-2 | 59* | i | nt | nt | 7
Cn1cc(C(=O)N/N=C/C(Br)=C\c2ccccc2)ccc1=O | 57* | + | -3 | 0 | -6
O=C1NCCN(Cc2ccc(Cl)c(F)c2)C1CC(=O)N1CCc2ccccc2C1 (centres undefined) | 54* | i | 3 | 1 | 25
OC(c1ccc(F)c(F)c1)c1nc(-c2ccc3c(c2)OCO3)cs1 (centres undefined) | nt | nt | nt | nt | -4
CC1CCN(c2ccccc2NC(=S)NC(=O)c2ccco2)CC1 | nt | nt | nt | 1 | 46*
COC(=O)[C@@H](NC(=O)Nc1ccc(S(N)(=O)=O)cc1)C(C)C | 2 | i | 5 | 0 | 8
O=C(CSc1ccc(-c2ccccn2)nn1)c1ccc([N+](=O)[O-])cc1 | -4 | i | -7 | 0 | 26
COc1ccc(-n2nnnc2SCC(=O)NNC(=O)c2ccc([N+](=O)[O-])cc2)cc1 | 63* | + | 2 | 1 | -61
O=C(c1ccc(OC2CCN(C/C=C/c3ccc(F)cc3)CC2)cc1)N1CCCC1 | -3 | i | nt | nt | -4
Cc1ccc(C)c(NC(=O)CN(C)C(=O)c2ccccc2OCc2ccccc2Cl)c1 | nt | nt | nt | nt | -1
CCOC(=O)N1CCC(N(CCN(C)C)C(=S)Nc2ccccc2OCC)CC1 | + | + | -1 | 0 | 22
NNC(=O)c1ccc(CSc2nc3ccccc3s2)cc1 | -7 | i | 0 | 0 | -7
CC(C)C[C@H]1CN([C@@H](CC(C)C)CN2CCC[C@@H]2CN2C(=S)NC[C@@H]2Cc2ccc(O)cc2)C(=S)N1CC1CCCCC1 | nt | nt | nt | nt | -2
CN(Cc1ccc2c(c1)CCCN2C)C(=O)[C@H]1O[C@@H](n2ccc(=O)[nH]c2=O)[C@H](O)[C@@H]1O | nt | nt | nt | nt | 47*
CCOC(=O)c1ccc(S(=O)(=O)NNC(=O)COc2cccc(C)c2)cc1 | 0 | i | 2 | 0 | 1
CCCNC(=O)c1cc(C2CCCCN2C(=O)CCCc2ccccc2)on1 (centres undefined) | nt | nt | nt | nt | 20
Cc1ccc(S(=O)(=O)Nc2cc(C)c(O)c(Sc3n[nH]c(C)n3)c2)cc1 | 12 | i | nt | nt | 42*
CCc1ccccc1N1CSC2=C(C#N)C(c3ccccc3F)CC(=O)N2C1 (centres undefined) | 78* | + | 7 | 1 | -29
O=C(CCN1C(=O)/C(=C/c2ccc(Cl)cc2)SC1=S)Nc1cccc(C(=O)O)c1 | 16 | i | nt | nt | 10
Cc1ccc(C(=O)NC2CC(C)(C)NC(C)(C)C2)cc1S(=O)(=O)N1CCCCC1 | nt | nt | nt | nt | 10
O=C(O)C1CCN(C(=O)NC2CCCCC2)CC1 | -3 | i | -8 | 2.9* | -3
CC1(C)CC(=O)C=C(Nc2ccccc2N)C1 | -9 | i | nt | nt | 4
SMILES | eIF4H inh | PABP polyA inh | eIF4E 4G PPI | PERK inhibitor | MLLE-PAM2 inh
Cc1ccc([N+](=O)[O-])cc1NCC(=O)NN | 1 | i | 1 | 1 | 10
COc1ccc([N+](=O)[O-])cc1N(CC(O)CN1CCOCC1)S(=O)(=O)c1ccccc1 (centres undefined) | -7 | i | nt | nt | -2
COc1cc(C)c(C(=O)Oc2cc(C)c(C(=O)O)c(O)c2C)c(O)c1C | nt | nt | nt | nt | 0
CC1(C(=O)NS(=O)(=O)c2ccc(C#N)cc2)CCN1C(=O)Cc1ccc(Cl)cc1Cl (centres undefined) | nt | nt | nt | nt | -4
O=C(Nc1cc2c(cc1C(=O)O)OCCCO2)c1ccc(F)cc1F | 9 | i | nt | nt | 0
COc1cc(NC(=O)Cn2nc(-c3ccc(F)cc3)ccc2=O)ccc1-n1cnnn1 | 102* | i | -1 | 0 | 0
Cc1ccc(C2(C)NC(=O)N(CC(=O)NNC(=O)c3ccccc3)C2=O)cc1 (centres undefined) | nt | nt | nt | nt | 5
